# Measurements published in the supplement of paper PMC12636033.
# ± gives the standard deviation of the averaged measurements. Over roughly 33,000 sequences, “E-score (rank enrichment, -0.5 to 0.5)” has its median near -0.0068; the highest 2% begin near 0.24. This is one part of a sample in which the highest values are shown more often than they occur.
# Test system: muMax20 (Max(13-93) K31hArg/K57hArg, M65Nle)
# Test: PBM 8-mer E-score (E-score (rank enrichment, -0.5 to 0.5)); higher = stronger preferential binding
# Procedure: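 Protein binding microarray (universal PBM chip covering all 10-mers in fixed probe flanks) with chemically synthesized human Max(13-93) bHLH-LZ analogs (not full-length Max) bearing noncanonical residues (hArg, Tha, Aib, Nle at 65) and aromatic Cys staples. Read-out per 8-mer (and its reverse complement): E-score (rank-based enrichment, -0.5 to 0.5) and Z-score of median probe intensity.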
row,Sequence,PBM 8-mer E-score
1,CGTGCACG,0.283 ± 0.13
2,AGTTAGTC,-0.094 ± 0.036
3,CTACTCGC,-0.176 ± 0.076
4,CCTCCGAA,-0.0791 ± 0.039
5,CCACGTGG,0.475 ± 0.032
6,AAACGAGT,0.044 ± 0.013
7,ATAGATGA,0.0906 ± 0.033
8,TGAGAACA,0.115 ± 0.095
9,AATCCGAC,0.0325 ± 0.024
10,ATTGAAAA,0.306 ± 0.03
11,GCGGCTGA,-0.177 ± 0.019
12,CGGGGGGA,-0.222 ± 0.029
13,TCCATTAA,-2.5e-05 ± 0.096
14,GGGTGGTA,-0.00184 ± 0.074
15,ACAAGCTG,-0.103 ± 0.091
16,ACTGAGGA,-0.126 ± 0.025
17,AATATGGC,0.24 ± 0.07
18,ATATTGAG,0.0529 ± 0.069
19,TGAACAAA,0.00782 ± 0.029
20,ACATGCTC,0.237 ± 0.091
21,CCTGATTA,0.14 ± 0.042
22,GACATATA,0.0588 ± 0.11
23,ATAATAAG,0.247 ± 0.051
24,AATTATTC,0.101 ± 0.071
25,GTACCACA,0.115 ± 0.043

row,Sequence,PBM 8-mer E-score
1,CCTCGATC,-0.0647 ± 0.046
2,AAAATAAA,0.116 ± 0.064
3,ACGGTGCT,-0.0206 ± 0.018
4,ATCCTCAT,-0.11 ± 0.076
5,GGAGAGCC,-0.211 ± 0.032
6,CATAACAA,0.147 ± 0.03
7,CCACATGC,0.217 ± 0.057
8,CTGCATTA,0.0657 ± 0.06
9,AGATGCAG,-0.0831 ± 0.013
10,CCTTAACC,-0.159 ± 0.009
11,CGCCGTGA,-0.131 ± 0.031
12,GGCCCTAA,0.0586 ± 0.04
13,AAGACACT,0.186 ± 0.0044
14,CTCATACC,0.014 ± 0.025
15,AGACATAC,0.0812 ± 0.086
16,AGTACACA,0.22 ± 0.037
17,ACCACGTA,-0.0417 ± 0.022
18,TAACGGGA,-0.0715 ± 0.059
19,AGGCCGGC,-0.211 ± 0.028
20,AGTATATG,0.145 ± 0.017
21,AATAAAGG,0.0493 ± 0.095
22,CATAAAAC,0.209 ± 0.058
23,CACAGGTG,-0.0404 ± 0.033
24,AATTGATG,0.264 ± 0.051
25,TACTATAA,0.284 ± 0.021

row,Sequence,PBM 8-mer E-score
1,CTTTTTTC,0.127 ± 0.031
2,ATTATATA,0.242 ± 0.03
3,GCGGGCTA,-0.103 ± 0.02
4,GAATGTAC,-0.0364 ± 0.078
5,CTTTTTCA,0.0825 ± 0.076
6,CAATCATC,-0.0452 ± 0.15
7,ACAGGCAT,-0.0411 ± 0.063
8,ACAAAGAT,0.137 ± 0.027
9,TCACTCCA,-0.0737 ± 0.21
10,AACAAGAT,0.22 ± 0.029
11,AATTACGC,0.0652 ± 0.043
12,TATACACA,0.234 ± 0.038
13,ACGCACAG,-0.11 ± 0.11
14,CGAATTAA,0.106 ± 0.11
15,ACAACAAA,0.163 ± 0.0084
16,AACGGCAC,-0.107 ± 0.11
17,TATGAGGA,-0.0378 ± 0.11
18,CATGCATA,0.19 ± 0.13
19,CAACAATC,0.0661 ± 0.052
20,CTAACATC,0.042 ± 0.045
21,GTGTGAAA,0.141 ± 0.027
22,AACGTAAG,-0.0553 ± 0.13
23,CAAAGATG,0.0977 ± 0.0035
24,ACAAAAAT,0.241 ± 0.05
25,AAAACGGC,0.3 ± 0.099

row,Sequence,PBM 8-mer E-score
1,ACGGTGAT,0.0166 ± 0.12
2,ATCCCCGG,-0.16 ± 0.024
3,CATGGTTA,0.103 ± 0.0075
4,TGCTTAAA,0.024 ± 0.12
5,ATAATATA,0.263 ± 0.042
6,GCTGTATA,0.192 ± 0.026
7,AAGGAGAA,0.172 ± 0.0052
8,CAAGTGGG,0.0751 ± 0.013
9,CCCCGAAA,-0.0496 ± 0.15
10,CGCGTGAC,0.268 ± 0.12
11,CATCTATA,0.278 ± 0.013
12,ATGCCAAA,0.111 ± 0.027
13,GATGTGTA,0.17 ± 0.024
14,AAAGCATG,0.25 ± 0.063
15,ATAACATC,0.249 ± 0.13
16,CCGTGTCG,-0.1658 ± 0.00081
17,CATAATAC,0.26 ± 0.066
18,ACAAAAAG,0.125 ± 0.074
19,AAACGGCT,-0.0843 ± 0.069
20,ATCAGCGC,-0.0642 ± 0.0034
21,GAGAGTCA,0.0012 ± 0.088
22,AGACAATG,0.0426 ± 0.00081
23,AAAGTCTG,0.032 ± 0.042
24,CATGTGTA,0.332 ± 0.054
25,CTAAAGCA,0.0825 ± 0.012

row,Sequence,PBM 8-mer E-score
1,ATACATTC,0.244 ± 0.0028
2,TACATAGA,0.163 ± 0.051
3,AGAAATAC,0.0602 ± 0.05
4,ATCGTAAA,0.211 ± 0.026
5,ATAAACTG,0.0137 ± 0.077
6,CAACTAAG,0.0637 ± 0.092
7,ACCTTGTA,0.238 ± 0.077
8,CATGACAA,0.2087 ± 0.00054
9,ATAAGGAC,0.0929 ± 0.069
10,AAAACCCC,0.126 ± 0.077
11,ACGCTACA,0.255 ± 0.047
12,AGCACCCG,-0.159 ± 0.024
13,CGGTTCAC,-0.245 ± 0.053
14,CCTGTGAC,-0.0438 ± 0.0042
15,AGTCCTGA,-0.233 ± 0.16
16,CCTTATTA,0.28 ± 0.04
17,GACAATAA,0.216 ± 0.067
18,AGCATTTC,0.141 ± 0.0034
19,ATACGTAC,0.188 ± 0.074
20,GGAAACAA,0.0706 ± 0.057
21,TCGATTAA,0.261 ± 0.051
22,CAAGATAC,0.153 ± 0.0086
23,GGATAATA,0.0335 ± 0.0051
24,CAGTGTGA,0.2398 ± 0.0018
25,GCCTTGTA,0.029 ± 0.077

row,Sequence,PBM 8-mer E-score
1,ACCGGCTG,-0.257 ± 0.018
2,CTTAGACC,-0.135 ± 0.073
3,AAAATTTG,0.12 ± 0.17
4,ACATAATC,0.0995 ± 0.051
5,GTACAAAC,0.116 ± 0.0057
6,GATAATAC,0.204 ± 0.073
7,AGCTTGCA,-0.0404 ± 0.11
8,GACATGGC,0.0454 ± 0.031
9,CATATACA,0.254 ± 0.031
10,AAATATAT,0.2435 ± 0.0013
11,ATACAAAT,0.273 ± 0.038
12,ATAAATAC,0.263 ± 0.071
13,ATGTGTGG,0.104 ± 0.095
14,CGTATAGA,0.0652 ± 0.077
15,ATAAATAT,0.319 ± 0.01
16,AATATATC,0.0912 ± 0.07
17,ATTGTGGA,0.0503 ± 0.16
18,CCCATGGC,-0.167 ± 0.041
19,AAACATGG,0.178 ± 0.064
20,AAATACTA,0.193 ± 0.081
21,CATGTTTA,0.249 ± 0.0042
22,TAATGTGA,0.262 ± 0.065
23,GTGATGTA,0.2775 ± 0.00062
24,AAACCCAT,0.0906 ± 0.057
25,CTATCTTC,0.137 ± 0.013

row,Sequence,PBM 8-mer E-score
1,ACGCGTGA,0.148 ± 0.14
2,GCGGAGCA,-0.239 ± 0.06
3,ATTCCCCA,0.209 ± 0.066
4,ACATGTCT,0.183 ± 0.035
5,TAAGGGAA,0.0705 ± 0.073
6,AAGCTGAC,-0.16 ± 0.059
7,AGGTTTAG,-0.0204 ± 0.08
8,AACGTGGG,0.184 ± 0.14
9,ATATTACC,0.244 ± 0.0062
10,GTTTCAAA,0.162 ± 0.01
11,ACTACTTA,0.114 ± 0.13
12,ATTAACAC,0.287 ± 0.029
13,CAGGCGCC,-0.0488 ± 0.0079
14,AGAACGAG,0.133 ± 0.061
15,CAGTGCTA,-0.08 ± 0.053
16,CAGATCCG,-0.166 ± 0.073
17,ACACGTAC,0.137 ± 0.036
18,AGTGTAGG,0.0989 ± 0.087
19,GGGAGGGA,0.0486 ± 0.024
20,ACATAGCA,0.272 ± 0.032
21,ACCACATG,0.319 ± 0.077
22,ACATCGTA,0.101 ± 0.015
23,ACGCGTGG,0.183 ± 0.12
24,CGACAAGA,-0.0978 ± 0.12
25,ATTATTTG,0.212 ± 0.051

row,Sequence,PBM 8-mer E-score
1,GGGCGCCC,-0.131 ± 0.0098
2,CTGGTCTC,-0.256 ± 0.045
3,AATATTAG,0.175 ± 0.04
4,CCAAATCA,-0.0102 ± 0.046
5,GCACATGC,0.166 ± 0.06
6,CAATCGTA,0.18 ± 0.038
7,CCATATCA,0.0749 ± 0.018
8,CAATAATC,0.0932 ± 0.028
9,GGAGAACC,-0.142 ± 0.092
10,ATACAAGC,0.243 ± 0.079
11,CACGTGTC,0.448 ± 0.053
12,TAAGTGTA,0.159 ± 0.064
13,CCTCGCTC,-0.0787 ± 0.12
14,ACGATAGA,-0.0358 ± 0.083
15,CAAGTCGC,-0.102 ± 0.035
16,CCTTACGC,0.0271 ± 0.0015
17,GAGTGCCC,-0.0978 ± 0.005
18,ATGTCCGC,-0.126 ± 0.088
19,CCCACCCG,0.186 ± 0.028
20,AACATGTA,0.256 ± 0.028
21,CGCGCTAA,-0.0154 ± 0.16
22,ATTCATTA,0.177 ± 0.078
23,ATATGTGA,0.32 ± 0.08
24,ACAATAAT,0.286 ± 0.0027
25,TGAAATCA,0.102 ± 0.042

row,Sequence,PBM 8-mer E-score
1,CCCCCGCC,-0.0877 ± 0.065
2,AACGTGGC,0.0382 ± 0.033
3,AACGACCA,0.0599 ± 0.047
4,GCCATATA,0.0868 ± 0.0087
5,ATCCACCA,0.068 ± 0.024
6,GCACAACC,-0.23 ± 0.0046
7,ACAAACGT,0.0903 ± 0.12
8,GTCTATAA,0.181 ± 0.04
9,ATTAAGTA,0.24 ± 0.02
10,GGAATGGA,-0.00962 ± 0.022
11,ATAGTTAA,0.261 ± 0.0096
12,AGGTGTTG,-0.0311 ± 0.062
13,ATCTAACA,0.0591 ± 0.057
14,CGTAGTAA,0.104 ± 0.053
15,AACGGCCC,-0.263 ± 0.018
16,GGATAGCC,-0.138 ± 0.11
17,TAATACTA,0.252 ± 0.0039
18,TGCTCGAA,0.069 ± 0.0081
19,CATAGTAA,0.163 ± 0.055
